High-throughput results: PubChem, The Scripps Research Institute Molecular Screening Center
UHRF1 binding: UHRF1 methylated DNA binding inhibitors, primary screen, counter-screen for MBD2 inhibitor project, biochemical, TR-FRET, human UHRF1, single concentration | E3 ubiquitin-protein ligase UHRF1 (Homo sapiens), Q96T88 | 370,000 compounds, 0.75% hits | inhibition, % at 4.4 µM | UHRF1 binding to methylated oligo;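 further: UHRF1 SRA domain binding a hemimethylated CpG hairpin DNA probe; 0% = median of test compound wells and 100% = reference inhibitor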
TCR CD3 inh: inhibitors of human TCR-CD3 interaction, primary screen, biochemical, fluorescence, TAMRA-labeled TCR probe | AID 651800, 2012 | inhibition, % at 9.4 µM | T-cell receptor (TCR) | 360,000 compounds, 0.37% hits; in the data active means inhibition above about 19%;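 further: recombinant mutant TCR 2C K166C tagged with TAMRA read by polarization; 0% = receptor in buffer alone and 100% = receptor with positive control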
LEDGF integ inh: blockers of LEDGF/p75-dependent integrase strand transfer – biochemical, TR-FRET, high throughput, primary screen; HIV-1 integrase (with human LEDGF/p75); TR-FRET IN-LEDGF/p75 DNA integration, Eu/Cy5; 370,000 compounds, 0.64% hits; AID 743269, 2014; inhibition, % at 3.7 µM;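 active means inhibition above the screen-wide mean plus 3 SD, cut at about 13% in these data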;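 further: signal is the Cy5 over europium emission ratio at 671 and 618 nm; 0% = plate median of compound wells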
MBD2 inh: inhibitors of MBD2 binding to methylated DNA, primary screen, biochemical, TR-FRET, DNA-binding domain, human. Methyl-CpG-binding domain protein 2 (Homo sapiens), Q9UBB5. MBD2 binding to methylated oligonucleotide. inhibition, % at 4.4 µM. 370,000 compounds, 0.31% hits. AID 686964, 2013; in the data active means inhibition above about 13%
Rin1 Abl inh: inhibitors of Rin1-Abl protein binding, primary screen, biochemical, TR-FRET; Tyrosine-protein kinase ABL1 (Homo sapiens) + Ras and Rab interactor 1 (Homo sapiens), …; AID 588664, 2011; 360,000 compounds, 0.4% hits; inhibition, % at 7.35 µM; in the data active means inhibition above about 5%, passing the limit was not always enough
Rin1-Abl confirm: Rin1-Abl binding inhibitor retest, confirmation, biochemical, TR-FRET. shares compounds with Rin1 Abl inh. purified proteins. inhibition, % at 7.35 µM. 1,300 compounds, 49% hits. AID 602124, 2011; in the data active means inhibition above about 6.5%
GFP quencher: GFP fluorescence inhibitors and quenchers, artefact control for Rin1-Abl interaction inhibitor project, biochemical; inhibition, % at 6.75 µM; 1,300 compounds, 8.5% hits; shares compounds with Rin1 Abl inh; inhibitors/quenchers counterscreen; in the data active means inhibition above about 6.5%;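 further: ABL1-eGFP fusion protein alone without its partner RIN1-SBP; 0% = protein with vehicle and 100% = wells lacking protein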
GFP quench dose: GFP fluorescence inhibitors and quenchers, dose response, artefact control for Rin1-Abl interaction inhibitor project, biochemical. shares compounds with Rin1 Abl inh. GFP fluorescence interference/quenching counterscreen. IC50, µM. 230 tested, under 10 active. AID 602182, 2012; call rule not given here;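 further: ABL1-eGFP fusion protein alone without its RIN1 binding partner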
UHRF1 DNA bind: UHRF1 methylated DNA binding inhibitors, counter-screen for MBD2 inhibitor project, biochemical, TR-FRET, human UHRF1. AID 720530, 2013. 1,000 compounds, 25% hits. shares compounds with MBD2 inh. inhibition, % at 4.4 µM. UHRF1 binding to methylated oligonucleotide;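 further: UHRF1 SRA domain binding a labeled hemimethylated CpG hairpin DNA; 0% = vehicle only and 100% = reference inhibitor with vehicle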
MBD2 confirm: inhibitors of MBD2 binding to methylated DNA, confirmation, biochemical, TR-FRET, DNA-binding domain, human; inhibition, % at 4.4 µM; 1,000 compounds, 26% hits; TR-FRET MBD2-DBD binding to methylated oligonucleotide; shares compounds with MBD2 inh; AID 720531, 2013; in the data active means inhibition above about 14%
IN multimer act: HIV-1 IN multimer formation enhancers, counter-screen for LEDGF/p75 integration inhibitor project, biochemical, TR-FRET; 2,000 compounds, 17% hits; activation, % at 7.7 µM; TR-FRET HIV-1 integrase multimerization; AID 1053131, 2014; shares compounds with LEDGF integ inh; in the data active means activation above about 8.9%
TR-FRET interf: TR-FRET optical interference artefacts, confirmation, artefact control for LEDGF/p75-dependent integration inhibitor project, biochemical, HIV-1 IN multimerization; shares compounds with LEDGF integ inh; TR-FRET optical interference counterscreen; inhibition, % at 7.7 µM; 2,000 tested, under 10 active; AID 1053135, 2014;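 active means inhibition above the mean over all tested compounds plus 3 SD, which no compound reached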;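 further: 0% = integrase with antibodies and DMSO and 100% = antibodies without integrase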
LEDGF integ conf: inhibitors of HIV-1 IN-LEDGF/p75 DNA integration, confirmation, biochemical, TR-FRET; TR-FRET LEDGF/p75-dependent HIV-1 integration; inhibition, % at 3.7 µM; shares compounds with LEDGF integ inh; 2,000 compounds, 36% hits; AID 1053136, 2014; in the data active means inhibition above about 14%
The depositor's hits bear a star; . = no result given. Only some compounds are listed: those with a hit (about 2% of all), similar ones and a draw of the others. Unless noted, no stated cut-off is given here; in the data, active means inhibition above about 21%; inactive means the rest.

SMILES	UHRF1 binding	TCR CD3 inh	LEDGF integ inh	MBD2 inh	Rin1 Abl inh	Rin1-Abl confirm	GFP quencher	GFP quench dose	IN multimer act	TR-FRET interf	LEDGF integ conf	others
O=C(O)CCCC[C@@H]1SC[C@@H]2NC(=O)N[C@@H]21	1.1	-3.9	92.7*	4.5	83.9*	92.9*	-0.6	>67.6	1.6	-7.9	95.9*
O=C(Cn1c(-c2ccccc2Cl)nc2ccccc21)Nc1cccc(Cl)c1	-1.5	7.1	2.6	0.0	2.4	.	.	.	.	.	.
NC(=S)Nc1cccc2cccnc12	-0.7	6.1	0.5	3.0	-1.1	.	.	.	.	.	.
O=C(CSc1nc2[nH]c(=O)cc(O)c2s1)Nc1nccs1	5.6	4.8	-3.5	-1.9	0.8	.	.	.	.	.	.
CC1NC(=O)NC1CCCCCC(=O)Nc1ccc(F)c(Cl)c1 (stereo not drawn)	-2.3	2.3	74.1*	-4.3	85.9*	96.8*	0.5	>67.5	0.9	-3.4	91.6*
CCN(CC)Cc1cc(O)c(CN(CC)CC)cc1O	52.1*	13.7	64.0*	16.6*	11.0*	0.6	5.2	.	4.3	-21.7	57.0*	UHRF1 DNA bind=3.3;MBD2 confirm=-1.0
COc1cc(N)c2ncccc2c1Br	5.8	13.3	28.6*	-11.3	13.4*	-2.6	1.8	.	4.8	-17.4	2.8
COC(=O)C1=C(O)/C(=C\c2ccc(CNS(=O)(=O)c3ccccc3)o2)N=C1C	4.9	16.9	23.5*	-0.3	6.0*	-1.0	3.0	.	6.6	-33.5	18.2*
O=C(NC(C(=O)N/N=C/c1cccc2ccccc12)c1n[nH]c(=O)c2ccccc12)c1ccccc1 (stereo not drawn)	-1.8	8.6	-3.2	-5.5	0.8	.	.	.	.	.	.
O=C([C@@H]1C[C@H]1c1ccccc1)N1CCC(Oc2cccnc2)CC1	0.3	.	4.3	-1.4	.	.	.	.	.	.	.
CCc1cccc(NC(=O)CCCCCC2NC(=O)NC2C)c1 (stereo not drawn)	-0.6	9.6	77.1*	-2.1	96.9*	99.5*	0.8	>67.5	-1.8	8.8	91.5*
Cc1nnc(N/N=C/c2ccc(Br)cc2)n1N	7.7	4.9	46.6*	1.5	6.7*	-4.3	-1.6	.	0.1	-0.7	-3.2
